Rango-impB inh – qHTS Assay for Inhibitors of Rango (Ran-regulated importin-beta cargo) - Importin beta complex formation. Rango CFP/YFP FRET sensor + importin beta, 45 min. Importin subunit beta-1 (Homo sapiens), Q14974. 340,000 compounds, 0.031% hits. Potency, µM (highest dose often 92.2 µM), without a hit: top-dose inhibition of complex formation;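 also: potency is read from the fitted curve at half-maximal effect; 0% = DMSO wells and 100% = buffer wells lacking importin beta; nearly all actives have a fitted effect of over 15% in size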
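Inhibition scored from the CFP 486 nm/YFP 530 nm FRET ratio 45 min after adding 0.125 microM importin beta to 50 nM Rango biosensor preincubated 5 min with compound (room temperature, PBS with DTT, Tween-20, BSA). No-importin wells as positive control.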
CCT modulator – High-Throughput Screening for Modulators of Cytosolic Chaperonin Activity | purified chaperonin ATPase assay, HTRF ADP detection, 30 min | activity change, % (concentration not given with the values), hits read low | 360,000 compounds, 0.3% hits; in the data active = activity change below about -30%; also: % is scaled to controls: 0 for no effect and ±100 for the full control effect
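Nucleotide hydrolysis assay: TRiC at 20–40 nM final (set by batch activity) with 10 uM ATP, 30 min at 37 °C, in presence of 76 uM compound. Detection by competitive ADP HTRF, 30 min ambient.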
MmCpn inh – Inhibitors of TCP-1 ring complex (TRiC) of Methanococcus maripaludis (MmCpn): qHTS. Chaperonin Mm-Cpn (Methanococcus maripaludis). purified Mm-Cpn ATPase, ADP Transcreener TR-FRET. Potency, µM (series often up to 76.9 µM), for inactives: at the top dose activity, negative = inhibition, hits mostly inhibitors. 330,000 compounds, 0.031% hits. AID 504842, 2011; active = well fitted inhibition curve with a large enough effect; inconclusive = small, poorly fitted or top-dose-only effect; also: potency is read from the fitted curve at half-maximal effect; % is scaled to controls: 0 for no effect and ±100 for the full control effect; nearly all actives have a fitted effect of over 80% in size
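25 nM Mm-CPN + cpd, 10 min 37°C; + 10 uM ATP, 30 min 37°C; buffer 30 mM Tris pH 7.4, 100 mM KCl, 5 mM MgCl2, 1 mM DTT; Transcreener ADP HTRF detection 30 min RT.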
Rango release inh – qHTS Assay for Inhibitors of RanGTP induced Rango (Ran-regulated importin-beta cargo) - Importin beta complex dissociation | Snurportin-1 (Homo sapiens) + GTP-binding nuclear protein Ran (Homo sapiens) + Importin … | Biochemical FRET Rango-importin beta, RanGTP-induced dissociation | Potency, µM (top dose mostly 46.1 µM), without a hit: at the top dose activity change, negative = inhibition | 340,000 compounds, 0.071% hits | AID 540253, 2011; also: potency is read from the fitted curve at half-maximal effect; % of control where 0% means no effect; nearly all actives have a fitted effect of over 45% in size
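Rango (0.1 uM)–importin beta (0.25 uM) complex; RanGTP-RCC1 trigger; 45 min RT; CFP/YFP FRET read.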
* marks the source's active call; other numbers are inactive results. A selection: hits, their analogues and other compounds. The true share with any hit is near 0.39%. Unless noted, calls follow the shape of the full dose curve.

For NC(=O)C(=O)N/N=C/c1c2ccccc2cc2ccccc12 the results were Rango-impB inh 2.1%, CCT modulator 1.0, MmCpn inh -5.2% and Rango release inh 14.6µM*.
Screening COc1ccc(C(=O)Nc2ccnn2C2CCN(Cc3ccccn3)CC2)cc1 returned Rango-impB inh inconclusive, CCT modulator -35.3*, MmCpn inh -0.6% and Rango release inh -6.5%.
For O=C(Nc1ccnn1C1CCN(CC2CC=CCC2)CC1)c1ccccc1 (stereo unspecified) the results were Rango-impB inh 1.7%, CCT modulator -53.8*, MmCpn inh -2.3% and Rango release inh -20.1%.
`S=C(NN=Cc1ccccn1)N(Cc1ccccn1)Cc1ccccn1` gave Rango-impB inh -0.2%, CCT modulator -42.8* and Rango release inh 31.6%.
`CCc1sc(C(=O)N(CCOC)c2c(N)n(Cc3ccccc3)c(=O)[nH]c2=O)cc1C` gave CCT modulator -0.8.
O=c1[nH]cc(COCc2ccccc2)c(=O)[nH]1 was read as Rango-impB inh -2.4%, CCT modulator 0.0, MmCpn inh 1.3% and Rango release inh -3.3%.
`CCOC(=O)C1CCN(c2nc(-c3ccc(Br)cc3)cs2)CC1` gave MmCpn inh 1.3%.
For COc1cc(/C=C/C(=O)OCC(=O)Nc2ccc(NC(C)=O)cc2)cc(S(=O)(=O)N2CCc3ccccc32)c1OC the results were Rango-impB inh -0.1%, CCT modulator -44.8*, MmCpn inh -0.7% and Rango release inh -5.4%.
Screening CN(C)C(=S)NC(=S)Nc1ccc2ccccc2c1 returned Rango-impB inh -4.8%, CCT modulator -2.3 and Rango release inh -1.8%.
For O=C(c1sc2ccccc2c1Cl)N(Cc1ccco1)C1CCS(=O)(=O)C1 (stereo unspecified) the results were Rango-impB inh inconclusive, CCT modulator -2.3, MmCpn inh -0.6% and Rango release inh 18.4µM*.
For Cc1ccc([C@@H]2CC(=O)[C@@H]3CN(S(=O)(=O)c4ccc(C)cc4)[C@H](c4ccccc4F)C[C@@H]3N2S(=O)(=O)c2ccc(C)cc2)cc1 the results were CCT modulator -2.5.
`COC(=O)c1ccc(CNC(=O)COC(=O)/C=C/c2ccc(O)c(OC)c2)cc1` gave Rango-impB inh inconclusive, CCT modulator -1.7, MmCpn inh 2.1% and Rango release inh 18.4µM*.
O=c1[nH]cc(CCCc2ccccc2)c(=O)[nH]1 was read as CCT modulator -48.9*.
Cc1ccc(S(=O)(=O)c2c(N)n(-c3ccccc3)c3nc4ccccc4nc23)cc1 was read as Rango-impB inh inconclusive, CCT modulator -34.9*, MmCpn inh -3.2% and Rango release inh 14.6µM*.
`Cc1ccsc1C(=O)N1CCC1(C)C(=O)NS(=O)(=O)c1ccccc1` (stereo unspecified) gave CCT modulator 1.3.
For O=C(Nc1nc(-c2ccc(F)cc2)cs1)c1ccc(N2C(=O)CCC2=O)cc1 the results were Rango-impB inh -6.9%, CCT modulator -5.6, MmCpn inh 1.5% and Rango release inh 6.3%.
Screening COc1ccc(C)cc1S(=O)(=O)n1c([N+](=O)[O-])cnc1C returned Rango-impB inh inconclusive, CCT modulator -79.3*, MmCpn inh -6.1% and Rango release inh 7.2%.
For Oc1ccc(CNc2cccc(F)c2F)c2cccnc12 the results were MmCpn inh 0.5%.
`N#Cc1ccc(-c2csc(NC(=O)c3ccc(N4C(=O)CCC4=O)cc3)n2)cc1` gave Rango-impB inh inconclusive, CCT modulator -0.6, MmCpn inh 31.6µM* and Rango release inh inconclusive.
`CC(C)OCCCNC(=O)C(Cc1ccccc1)NS(=O)(=O)c1ccc2c(c1)CCC(=O)N2` (stereo unspecified) gave Rango-impB inh 1.8%, CCT modulator -3.8, MmCpn inh -0.9% and Rango release inh -1.2%.
Screening CCOC1=C2[C@H](c3ccccc3F)N(S(=O)(=O)c3ccc(C)cc3)C[C@H]2n2c(=O)n(-c3ccccc3)c(=O)n2C1 returned CCT modulator -1.0.
